According to PubChem BioAssay AID1159580 (chemical genetic matrix, 2015):
Where “and” joins values, the source holds several entries; their conditions need not be identical. Identical values can stand only once. The campaign covered roughly 5,500 compounds. About 2,000 (36%) were called active. About 18% were inconclusive and are not listed. Rule as the data show it: active = normalized growth mostly below about 0.91 (no sharp cut-off); inconclusive = no clear call, values can overlap the other calls; inactive = mostly above about 0.92. The list shows a part of the results.

Assay: chemical genetic growth profiling, strain panel (AID 1159580);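 also: tested at 20 µM; growth read once vehicle control cultures reached saturation at 30 °C; 1 = growth at the plate median or of vehicle wells; lower values mean less growth of the strain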
Conditions: S. cerevisiae deletion strains, growth OD

Measured: normalized growth

CCCC(=O)Nc1ncnc2c1ncn2C1O[C@@H]2COP(=O)(O)O[C@H]2[C@H]1OC(=O)CCC (stereo not given in full)
inactive: locus YAL013W, strain DEP1, active compounds read low 1 | locus YAL021C, strain ccr4, active compounds read low 0.981 | locus YAL026C, strain drs2, active compounds read low 0.986 | locus YAL030W, strain snc1, active compounds read low 0.994 | locus YBL061C, strain skt5, active compounds read low 0.97 | locus YBR009C, strain hhf1, active compounds read low 0.962 | locus YBR021W, strain FUR4, active compounds read low 0.999 | locus YBR023C, strain chs3, active compounds read low 0.974 | locus YBR171W, strain sec66, active compounds read low 0.971 | locus YBR229C, strain ROT2, active compounds read low 1.01 | locus YBR231C, strain swc5, active compounds read low 0.995 | locus YBR279W, strain paf1, active compounds read low 0.981 | locus YCL011C, strain gbp2, active compounds read low 0.958 | locus YCL016C, strain dcc1, active compounds read low 0.952 | locus YCL029C, strain bik1, active compounds read low 1.02 | locus YCL061C, strain MRC1, active compounds read low 0.977 | locus YCL069W, strain vba3, active compounds read low 0.974 | locus YCR088W, strain abp1, active compounds read low 0.984 | locus YDL005C, strain med2, active compounds read low 0.982 | locus YDL035C, strain GPR1, active compounds read low 1.02 | locus YDL040C, strain nat1, active compounds read low 0.987 | locus YDL074C, strain BRE1, active compounds read low 1 | locus YDL101C, strain DUN1, active compounds read low 1.01 | locus YDL134C, strain PPH21, active compounds read low 1.01 | locus YDL185W, strain tfp1, active compounds read low 1.02 | locus YDL192W, strain arf1, active compounds read low 1.01 | locus YDR001C, strain nth1, active compounds read low 0.986 | locus YDR069C, strain doa4, active compounds read low 0.999 | locus YDR101C, strain arx1, active compounds read low 1.02 | locus YDR137W, strain rgp1, active compounds read low 0.973 | locus YDR150W, strain NUM1, active compounds read low 1 | locus YDR159W, strain sac3, active compounds read low 1.01 | locus YDR162C, strain NBP2, active compounds read low 1.01 | locus YDR195W, strain ref2 1 | locus YDR297W, strain sur2, active compounds read low 0.985 | locus YDR318W, strain mcm21, active compounds read low 1.02 | locus YDR334W, strain swr1, active compounds read low 0.975 | locus YDR335W, strain msn5, active compounds read low 0.988 | locus YDR388W, active compounds read low 1.02 | locus YDR392W, strain spt3, active compounds read low 0.869 | locus YDR502C, strain sam2, active compounds read low 1.01 | locus YEL003W, strain gim4, active compounds read low 0.995 | locus YEL037C, strain rad23, active compounds read low 0.984 | locus YEL061C, strain CIN8 (second series), active compounds read low 0.985 | locus YEL061C, strain CIN8, active compounds read low 1.01 | locus YER015W, strain faa2, active compounds read low 0.98 | locus YER016W, strain bim1, active compounds read low 0.975 | locus YER110C, active compounds read low 1.03 | locus YER111C, strain swi4, active compounds read low 0.973 | locus YER155C, strain BEM2 (second series), active compounds read low 1.01 | locus YER155C, strain BEM2, active compounds read low 0.996 | locus YER167W, strain BCK2, active compounds read low 1.01 | locus YFR010W, strain ubp6, active compounds read low 0.988 | locus YGL078C, strain dbp3, active compounds read low 1.02 | locus YGL086W, strain mad1, active compounds read low 1 | locus YGL167C, strain pmr1, active compounds read low 0.981 | locus YGL173C, strain kem1, active compounds read low 0.979 | locus YGL227W, strain vid30, active compounds read low 0.978 | locus YGL240W, strain doc1, active compounds read low 1.02 | locus YGL248W, strain PDE1, active compounds read low 1.01 | locus YGL253W, strain hxk2, active compounds read low 0.996 | locus YGR135W, strain pre9, active compounds read low 1.03 | locus YGR229C, strain SMI1, active compounds read low 1.01 | locus YGR252W, strain gcn5, active compounds read low 1.04 | locus YHR013C, strain ard1, active compounds read low 0.973 | locus YHR027C, strain rpn1, active compounds read low 0.979 | locus YHR030C, strain SLT2, active compounds read low 1 and 1.02 | locus YHR079C, strain IRE1 (second series), active compounds read low 1.02 | locus YHR079C, strain IRE1, active compounds read low 1.03 | locus YHR094C, strain hxt1, active compounds read low 1.02 | locus YHR129C, strain ARP1, active compounds read low 1 | locus YHR142W, strain chs7, active compounds read low 0.944 | locus YHR200W, strain rpn10, active compounds read low 1.02 | locus YIL066C, strain RNR3, active compounds read low 1.02 | locus YIL073C, strain SPO22, active compounds read low 1.06 | locus YIL125W, strain kgd1, active compounds read low 1.02 | locus YIR030C, strain dcg1, active compounds read low 1.02 | locus YJL092W, strain hpr5, active compounds read low 0.985 | locus YJL095W, strain BCK1 (second series), active compounds read low 0.979 | locus YJL095W, strain BCK1, active compounds read low 1 and 1.03 | locus YJL115W, strain asf1, active compounds read low 0.985 | locus YJL129C, strain trk1, active compounds read low 0.949 | locus YJL134W, strain LCB3, active compounds read low 1.01 | locus YJL154C, strain vps35, active compounds read low 0.97 | locus YJL164C, strain tpk1, active compounds read low 0.968 | locus YJL166W, strain qcr8, active compounds read low 1.01 | locus YJL168C, strain set2, active compounds read low 1.03 | locus YJL187C, strain SWE1 (second series), active compounds read low 1 | locus YJL187C, strain SWE1, active compounds read low 0.992 | locus YJR043C, strain POL32, active compounds read low 1.01
